Bioassay records as filed in PubChem.
HT1080NT lethal – kills 2HG-producing HT-1080-NT fibrosarcoma cells; Potency, µM (highest dose often 46.1 µM), inactives show at the highest dose activity, negative = less viability, hits mostly cytotoxic; HT-1080-NT fibrosarcoma viability, CellTiter-Glo ATP luminescence, 48 h; 360,000 compounds, 1.6% hits;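 also: NT is the 2HG producing partner of a matched IDH1 knockdown line; potency is read from the fitted curve at half-maximal effect; 0% = DMSO-treated cells and -100% = media-only wells without cells; nearly all actives have a fitted effect of over 55% in size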
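Fibrosarcoma NT cells, 750 per well in 5% FBS RPMI, were exposed to compound for 48 hours. Viability: CellTiter-Glo luminescence.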
TDP1 cell CPT – growth inhibition of DT40 Tdp1-/-;hTDP1 cells with camptothecin (screen for TDP1 inhibitors); chicken DT40 Tdp1-/-;hTDP1 cells + 20 nM CPT, ATP luminescence, 48 h; Potency, µM (series often up to 46.2 µM), without a hit: top-dose activity change, negative = growth inhibition, most hits filed as inhibitors; 420,000 compounds, 12% hits; also: potency is read from the fitted curve at half-maximal effect; nearly all actives have a fitted effect of over 55% in size
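Chicken DT40 Tdp1-/- cells complemented with human TDP1, 400 cells/well, exposed to compounds plus 20 nM camptothecin for at least 48 h at 37 C; viability read as ATP content by CellTiter-Glo luminescence.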
DT40 TDP1 no CPT – qHTS for Inhibitors of human tyrosyl-DNA phosphodiesterase 1 (TDP1): qHTS in cells in absence of CPT | DT40 Tdp1-/- hTDP1 cells, no CPT, ATP luminescence, 48 h | AID 686978, 2013 | 420,000 compounds, 15% hits | Potency, µM (highest dose often 46.2 µM), for the others: at the highest dose activity change, negative = growth inhibition, usual class: inhibitors; also: potency is read from the fitted curve at half-maximal effect; nearly all actives have a fitted effect of over 55% in size
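Luminescent ATP content (CellTiter-Glo) served as the growth readout. Knockout chicken DT40 cells expressing human TDP1 were exposed to compounds without camptothecin for a minimum 48 hr at 37 °C.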
HT1080 IDH1KD tx – toxicity to HT-1080 IDH1 knockdown cells (counter line); HT-1080 IDH1 knockdown viability, ATP luminescence, 48 h; Potency, µM (highest dose often 46.1 µM), without a hit: top-dose activity, negative = toxicity, actives largely listed as cytotoxic; 360,000 compounds, 2% hits;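 also: potency is read from the fitted curve at half-maximal effect; 0% = DMSO wells and -100% = cell-free medium wells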
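IDH1KD HT-1080 cells, 750/well, RPMI + 5% FBS; compound pinned after 2 h settling; 48 h, 37 °C; CellTiter-Glo luminescence; % activity normalised to DMSO and no-cell wells; curves fitted, classed by r2 and efficacy.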
IL-1B inflam inh – blocks inflammasome-driven IL-1 beta release; THP-1 LPS/ATP IL-1B secretion, AlphaLISA, 16 h; active compounds read low; activity change, % at 57.5 µM; 360,000 compounds, 4.7% hits; AID 743279; in the data active = activity change below about -50%; inconclusive = mostly about -30% to -49%
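THP-1 cells pretreated 1 hr with compounds (up to 57.5 uM final), then stimulated with LPS (250 ng/mL final) plus ATP (1.25 mM final); secreted IL-1B measured by AlphaLISA after 16 hr, decreased signal indicating inhibition.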
* marks the source's active call; other numbers are inactive results; ? = inconclusive; . = no result given; ! = not active in a repeat. This is a sample that favours compounds with a hit; in the whole collection about 19% have one here. Unless noted, calls follow the shape of the dose curve; as a rule, active = well fitted curve in the direction sought with a large enough effect; inconclusive = small, poorly fitted or top-dose-only effect, or another doubt; inactive = no such curve, though single readings can be large; an effect the other way counts as inactive or inconclusive. Unless noted, % is scaled to controls: 0 for no effect and ±100 for the full control effect.

SMILES	HT1080NT lethal	TDP1 cell CPT	DT40 TDP1 no CPT	HT1080 IDH1KD tx	IL-1B inflam inh
CCCc1ccc2oc(C(=O)N3CCNC(=O)C3CC(=O)OC)c(C)c2c1 (centres undefined)	-2.3%	-6.1%	?	6.3%	-3.0
O=C(CSc1nc2ccccc2s1)N1c2ccccc2Sc2ccc(Cl)cc21	-1.1%	?	?	-4.6%	-0.9
CC(CC(=O)N1CCN(c2cccc(Cl)c2)CC1)S(=O)(=O)c1ccc2c(c1)NC(=O)CO2 (centres undefined)	-4.3%	4.11µM*	2.31µM*	-4.1%	-13.7
CCN1CCN(Cc2c(O)ccc3oc(C)c(C(=O)Nc4cccc(Cl)c4C)c23)CC1	.	8.2µM*	20.6µM*	.	.
CC(C)(C)OC(=O)N1CCC(c2c(C(=O)NC3CCN(Cc4ccccc4)CC3)cnn2-c2ccc(F)cc2F)CC1	.	11.6µM*	8.2µM*	.	.
Cc1c(NC(=O)/C(C#N)=C/c2ccccc2)c(=O)n(-c2ccccc2)n1C	10.3%	6.0%	-0.6%	13.4%	-4.1
CC(C)(C)OC(=O)N1CCC(Cc2cc(-c3ccccc3)no2)(C(=O)O)CC1	15.5%	-1.1%	3.4%	0.4%	26.2
C=C1C(=O)OC2C=C(CO)CCC=C(CO)CC(OC(=O)C(C)C)C12 (centres undefined)	-0.5%	2.91µM*	2.91µM*	13µM*	-100.9*
CC1CN(CC(O)COC2CCC(C(C)(C)C)CC2)CC(C)O1 (centres undefined)	-0.3%	?	-25.1%	-3.0%	16.9
Cc1ccc(/C=N/NC(=O)Cc2ccc(Cl)cc2)c(O)c1	?	16.4µM*	20.6µM*	18.4µM*	65.5
COc1ccc(CC(=O)O/N=C(\N)Cc2cccc3ccccc23)cc1OC	-1.9%	?	?	4.1%	23.1
O=C1CN(C(=O)COc2c(F)c(F)cc(F)c2F)c2ccccc2N1	-5.4%	-1.1%	9.7%	-4.8%	39.8
COc1ccccc1-c1nc(S(=O)(=O)c2ccccc2)c(N2CCCCC2)o1	12.7%	?	?	7.5%	-15.5
CC(=O)c1cccc(NC(=O)c2cccc3c(-c4cccnc4)coc23)c1	-21.0%	11.6µM*	9.2µM*	-21.5%	0.0
CCOCCCNC(=O)C1CCN(S(=O)(=O)c2c(C)noc2/C=C\c2ccc(OC)cc2)CC1	0.0%	-10.9%	1.4%	3.3%	21.5
Cc1cc(C)c(C#N)c(SCC(=O)N(CCC#N)c2ccc3c(c2)OCCO3)n1	4.2%	-13.0%	-20.5%	-1.3%	-11.1
CCOc1cccc2sc(=NC(=O)c3ccc(S(=O)(=O)N4CCOCC4)cc3)n(C)c12	4.3%	14.6µM*!	20.6µM*!	-6.4%	18.1
CC(=O)N1CCN(c2ccc(NC(=O)c3ccc4c(c3)OCO4)cc2)CC1	-13.2%	-13.0%	-1.5%	-9.3%	-13.7
Cc1ccccc1CCN(C(=O)c1csnn1)C(C(=O)NC1CCCC1)c1ccco1 (centres undefined)	-28.9%	23.1µM*	?	-0.1%	-11.1
COc1cc(-c2nc(C(=O)NC3CCCCC3)cc3c2[nH]c2ccccc23)cc(OC)c1OC	-4.9%	16.4µM*	23.1µM*	-20.2%	?
COc1ccc(NS(=O)(=O)c2ccc(I)cc2)cc1N1CCN(C)CC1	.	26.6µM*	29.9µM*	.	.
Cc1ccc(CNC(=S)NC2CCC(C(C)(C)C)CC2)cc1 (centres undefined)	7.3%	?	23.1µM*	-12.0%	24.9
COc1cc2c(O)c3c(c(-c4ccc5c(c4)OCO5)c2cc1OC)C(=O)OC3	2.51µM*	1.84µM*	3.26µM*	2.51µM*	-18.7
COc1cc2nc(N(CCN(C)C)C(=O)c3ccc4ccccc4c3)sc2cc1OC	14.3%	-21.2%	-3.5%	1.3%	-12.8
C=CCSc1nc2ccccc2n1C(=O)/C=C/c1cc(OC)c(OC)c(OC)c1	5.01µM*	2.31µM*	2.06µM*	2.24µM*	-104.1*
SMILES	HT1080NT lethal	TDP1 cell CPT	DT40 TDP1 no CPT	HT1080 IDH1KD tx	IL-1B inflam inh
C=CCSc1nnc(NC(=O)CSc2nc3ccccc3o2)s1	0.5%	23.1µM*	?	10.1%	0.0
CC1CCc2c(sc(NC(=O)COc3ccccc3)c2C(=O)Nc2ccccc2Cl)C1 (centres undefined)	.	3.8%	-19.4%	.	.
Cc1cccc(C(=O)NC2(C(F)(F)F)N=C(c3ccccc3)N(C3CCCCC3)C2=O)c1 (centres undefined)	.	-7.9%	-2.6%	.	.
C=CCN(CC=C)C(=S)NC(=O)c1ccc(-c2ccccc2)cc1	1.8%	5.8µM*	6.51µM*	-21.6%	22.3
NC(=O)Cn1c2[n+](c3ccccc31)CC(O)CS2 (centres undefined)	11.2%	2.0%	1.2%	10.9%	8.1
CC(CCC(=O)NN)C1CCC2C3CCC4CC(O)CCC4(C)C3CCC12C (centres undefined)	-0.7%	1.3%	25.9µM*	-11.0%	0.0
Cc1cccc2c1-c1sc(C(=O)NCc3ccccc3Cl)cc1CO2	.	16.4µM*	25.9µM*	.	.
O=C1c2cccc3c([N+](=O)[O-])ccc(c23)C(=O)N1O	?	2.06µM*	2.31µM*	?	-2.0
CCc1ccc(C2CC(=O)N3CN(c4ccccc4)CSC3=C2C#N)cc1 (centres undefined)	0.2%	?	?	-11.0%	-14.1
CC(C)CC(=O)NC(=S)N(Cc1ccccc1)Cc1ccccc1	-7.6%	?	?	-2.7%	-13.5
O=C(Nc1nc2ccccc2[nH]1)C1CCCC1	-6.7%	-3.7%	-19.4%	-21.0%	?
CCc1ccccc1N(C)C(=O)c1cc2c(s1)-c1c(C)cccc1OC2	.	23.1µM*	23.1µM*	.	.
CN1CCN(c2cc3c(c4c2[nH]c2ccccc24)C(=O)CC(C)(C)C3)CC1	-9.2%	?	16.4µM*	-25.8%	-64.7*
O=C(Cn1c(=O)oc2cc(S(=O)(=O)NCc3ccccc3)ccc21)NCc1ccccc1Cl	.	7.31µM*	9.2µM*	.	.
CCOC(=O)c1ccccc1NC(=O)Cc1c(C(=O)O)c(C)cn1C	.	-6.6%	-12.3%	.	.
COc1ccc(N/C=C/C(=O)c2sc(-c3ccccc3)nc2C)cc1	?	16.4µM*	20.6µM*	?	-19.2
COc1cccc(OC)c1-c1cc(CCCc2cc(-c3c(OC)cccc3OC)nc3ccccc23)c2ccccc2n1	.	?	12.6µM*	.	.
CC(C)NC(=O)CN1C(=O)CCn2nc(-c3cn(C)c4ccccc34)cc21	.	-12.4%	-7.6%	.	.
COc1cccc(C(=O)NCc2ccccc2OC)c1	0.3%	2.9%	-17.9%	0.2%	-17.8
